From PubChem BioAssay (NCATS) come the findings set out here.

Molecules are shown by their SMILES. Inconclusive results are not listed. A number with no mark means an inactive call. Calls come from the whole dose curve; as a rule, active = well fitted cell-killing curve with a large enough effect; inconclusive = small, poorly fitted or top-dose-only effect, or effect the other way; inactive = no such curve, though single readings can be large or run the other way.
% is set by controls: 0 for no effect and ±100 for the full control effect.

The nature of this assay: qHTS assay to identify small molecule inhibitors of chordoma cells - UCH-1 (AID 1259355). Note: nearly all actives have a fitted effect of over 55% in size. The conditions noted are these: UCH-1 chordoma viability, CellTiter-Glo, 48 h, combination, with auranofin plus four topoisomerase inhibitors; series mostly up to 46.1 µM; activity, negative = inhibition: at the top concentration. A digest of the protocol:
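Luminescent ATP read-out (CellTiter-Glo, 30min at room temperature) measured viability of UCH-1 cells exposed for 48hr to test drugs at 15 concentrations, co-dosed with a five-agent combination of auranofin, camptothecin, doxorubicin, rubitecan and topotecan.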
As for `CCCc1ccc(C(=O)O)cc1`, the “activity, negative = inhibition” value is -27%.
Then `CO[C@H]1C[C@H](O[C@H]2[C@H](C)[C@@H](O[C@@H]3O[C@H](C)C[C@H](N(C)C)[C@H]3O)[C@@H](C)C[C@]3(CO3)C(=O)[C@H](C)[C@@H](O)[C@@H](C)[C@@H](C)OC(=O)[C@@H]2C)O[C@@H](C)[C@@H]1O`, with -27.9% [at 20.6 µM]; and `O=C(O)c1ccc(NC(=O)[C@H](Cc2ccc(O)cc2)NC(=O)c2ccccc2)cc1`, with -32.8%; and `c1ccc2cc(C3=NCCN3)ccc2c1`, with 4.8%.
Then `C=Cc1ccc(S(=O)(=O)O)cc1`, with -5.95%; and `CC[C@H]1NC(=O)[C@@H](NC(=O)c2ncccc2O)[C@@H](C)OC(=O)[C@H](c2ccccc2)NC(=O)[C@@H]2CC(=O)CCN2C(=O)[C@H](Cc2ccccc2)N(C)C(=O)[C@@H]2CCCN2C1=O`, with -4.26%.
Then `COc1ccc2cc([C@H](C)CO)ccc2c1`, with -2.36%; and `CCCC(=O)Nc1c(I)cc(I)c(CC(CC)C(=O)O)c1I` (stereo not drawn), with 2.21%; and `C[C@@](Cc1ccc(O)c(O)c1)(NN)C(=O)O`, with 20.2%.
As to `c1ccc2c(c1)OCC(CN1CCCCC1)O2` (stereo not drawn), the “activity, negative = inhibition” value was -23%.
Then `CCCC1C(=O)N2C(N(C)C)=Nc3ccc(C)cc3N2C1=O` (stereo not drawn), with -12% [at 20.6 µM].
Then `CCCCCCCCCCCC(=O)OCC(O)CO` (stereo not drawn), with -14%.
`CN(Cc1ccccc1)Cc1ccccc1`: the “activity, negative = inhibition” value was -7.09%.
Then `Oc1cc(O)cc(O)c1`, with -21%; and `O=C(O)COc1ccc(CCNS(=O)(=O)c2ccccc2)s1`, with -3.88%.
The figure for `CCOC(=O)[C@H](CS)NCCN[C@@H](CS)C(=O)OCC` is -8.65%.
Regarding `CC(C)C1=CC2=CC[C@@H]3[C@](C)(CCC[C@@]3(C)C(=O)O)[C@H]2CC1`, the “activity, negative = inhibition” value is -15.2%.
Consider `OCC1(CO)COC(C(Cl)(Cl)Cl)OC1`, for which the “activity, negative = inhibition” value was -15.2%.
Then `CC1(C)[C@H]2CC[C@]1(C)[C@H](O)C2`, with -5.68%; and `CCCCCCCCCCCCCCCCCCOCC(COP(=O)([O-])OCC[N+](C)(C)C)OC` (stereo not drawn), with 9.41%.
The figure for `CC[C@@H]1/C=C(\C)C[C@H](C)C[C@H](OC)[C@H]2O[C@@](O)(C(=O)C(=O)N3CCCC[C@H]3C(=O)O[C@H](/C(C)=C/[C@@H]3CC[C@@H](Cl)[C@H](OC)C3)[C@H](C)[C@@H](O)CC1=O)[C@H](C)C[C@@H]2OC` is -5.63%; for `S=C=Nc1ccc(N=C=S)cc1` it is -5.44%; for `CC(C)Cc1ccc([C@@H](C)C(=O)NS(C)(=O)=O)cc1` it is -4.88%.
The figure for `COc1cc(C)c(/C=C/C(C)=C/C=C/C(C)=C/C(=O)O)c(C)c1C` is -27.2%; for `O=C1c2ccccc2CN2C(=O)c3ccccc3CN12` it is -3.17%.
Consider `CCCCC/C=C\CCC(=O)N[C@H]1[C@H](Oc2c3cc4cc2Oc2ccc(cc2Cl)[C@@H](O[C@@H]2O[C@H](CO)[C@@H](O)[C@H](O)[C@H]2NC(C)=O)[C@@H]2NC(=O)[C@H](NC(=O)[C@@H]4NC(=O)[C@H]4NC(=O)[C@@H](Cc5ccc(c(Cl)c5)O3)NC(=O)[C@H](N)c3ccc(O)c(c3)Oc3cc(O)cc4c3)c3ccc(O)c(c3)-c3c(O[C@H]4O[C@H](CO)[C@@H](O)[C@H](O)[C@@H]4O)cc(O)cc3[C@@H](C(=O)O)NC2=O)O[C@H](CO)[C@@H](O)[C@@H]1O`, for which the “activity, negative = inhibition” value is -6.81% [at 20.6 µM].
`Cc1ccccn1`: the “activity, negative = inhibition” value was -9.8%.
The figure for `CO/N=C(\C(=O)N[C@@H]1C(=O)N2C(C(=O)O)=C(CSc3nc(C)c(CC(=O)O)s3)CS[C@H]12)c1csc(N)n1` is 9.48%; for `CC[C@@H](C)[C@H](N)C(=O)O` it is -1.61%.
The figure for `CN[C@H](CC(C)C)C(=O)N[C@H]1C(=O)N[C@@H](CC(N)=O)C(=O)N[C@H]2C(=O)N[C@H]3C(=O)N[C@H](C(=O)N[C@@H](C(=O)O)c4cc(O)cc(O)c4-c4cc3ccc4O)[C@H](O)c3ccc(c(Cl)c3)Oc3cc2cc(c3O[C@@H]2O[C@H](CO)[C@@H](O)[C@H](O)[C@H]2O[C@H]2C[C@](C)(N)C(O)[C@H](C)O2)Oc2ccc(cc2Cl)[C@H]1O` (stereo partly drawn) is 9.71%; for `O=C(O)[C@@H]1C[C@H](CP(=O)(O)O)CCN1` it is 0.187%; for `Cc1cc(O)c2c(c1)O[C@@]1(C)CC[C@H]3C(C)(C)CCCC34CO[C@@H]2[C@H]41` (stereo partly drawn) it is -15.4%.
Then `CC(C)[C@@H]1CC[C@@H](C)C[C@H]1OC(=O)c1ccccc1O`, with -0.806%; and `O=C(O)/C=C/c1ccccc1`, with -14.8%.
As to `Cc1nc(NS(=O)(=O)c2ccc(N)cc2)nc(C)c1Br`, the “activity, negative = inhibition” value was -5.5%.
For the compound `C=O`, the “activity, negative = inhibition” value is -17.7%.
Then `CCOc1ccc(NC(=S)Nc2ccc(OCC)cc2)cc1`, with -8.29%; and `CC(=O)Nc1c(I)c(C(=O)O)c(I)c(N(C)C(C)=O)c1I`, with -3.42%.
